SKKanGAS inh: inhibitors of SKKanGAS S. pyogenes growth in kanamycin (SK-promoter or general growth effect); BacTiter-Glo, 6 h; inhibition, % at 7.5 µM; actives 1.3% (n = 300,000);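 active means mean replicate score, as percent of positive control median, at least 50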;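 further: strain carries kanamycin resistance gene driven by streptokinase promoter and grows in 40 µg/ml kanamycin; loss of luminescence reflects streptokinase promoter inhibition or plain growth inhibition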
WT yeast gro inh: growth inhibition of WT yeast, mitochondrial fusion screen. mitochondrial fusion phenotypic screen, WT strain. inhibition, % at 10 µM. actives 2.1% (n = 190,000). AID 1362; in the data active means inhibition above about 58%; tested in S. cerevisiae
Rtt109 Vps75: blocks Candida albicans Rtt109/Vps75 acetyltransferase activity; purified Rtt109/Vps75, ThioGlo CoA-SH fluorescence, 4 h; Q5AAJ8; actives 0.16% (n = 330,000); inhibition, % at 34.9 µM;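 active means inhibition of at least 50% in every replicate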
Target sequence (Q5AAJ8 whole entry, looked up): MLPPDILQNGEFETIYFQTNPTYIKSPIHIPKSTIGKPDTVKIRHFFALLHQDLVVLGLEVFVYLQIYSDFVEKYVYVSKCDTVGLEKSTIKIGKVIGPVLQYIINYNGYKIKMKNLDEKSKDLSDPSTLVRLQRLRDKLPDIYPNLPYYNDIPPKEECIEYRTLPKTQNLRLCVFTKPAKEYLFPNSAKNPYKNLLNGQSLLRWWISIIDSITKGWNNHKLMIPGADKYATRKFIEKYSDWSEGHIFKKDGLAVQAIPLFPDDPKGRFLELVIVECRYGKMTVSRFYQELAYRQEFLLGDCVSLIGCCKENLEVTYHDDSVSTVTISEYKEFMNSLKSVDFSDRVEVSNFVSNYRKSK
PHOSPHO1 block: PHOSPHO1 (human) inhibition | actives 1.1% (n = 290,000) | recombinant PHOSPHO1, absorbance phosphatase assay | inhibition, % at 13.3 µM | AID 1565; in the data active means inhibition above about 60%
Target sequence (Q8TCT1 whole entry, looked up): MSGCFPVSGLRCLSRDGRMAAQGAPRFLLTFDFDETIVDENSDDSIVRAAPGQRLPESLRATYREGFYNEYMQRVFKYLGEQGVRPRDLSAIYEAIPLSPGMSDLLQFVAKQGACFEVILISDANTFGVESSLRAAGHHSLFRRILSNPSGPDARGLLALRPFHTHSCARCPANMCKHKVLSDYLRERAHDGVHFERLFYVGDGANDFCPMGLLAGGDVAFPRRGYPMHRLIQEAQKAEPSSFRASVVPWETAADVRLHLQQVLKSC
Platelet DG rel: platelet dense granule release activity; actives 0.22% (n = 300,000); inhibition, %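 (compounds screened at 7.5 µM in platelet-rich plasma)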; human platelet-rich plasma, SFLLRN dense granule ATP release, luminescence;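 active means mean replicate score, as percent of positive control, at or above 50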
TPT1 inhibitor: C. albicans TPT1 enzyme inhibition. recombinant caTPT1, FP RNA substrate dephosphorylation. inhibition, % at 5 µM. actives 0.81% (n = 300,000);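 active means inhibition above the mean of all tested compounds plus 3 SD, set per screening campaign, cut at about 24% in these data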
A number is an active result; - = inactive; ? = inconclusive; . = not tested or not shown. Hits are enriched below; roughly 3.9% of the tested compounds scored in any of these assays.

SMILES | SKKanGAS inh | WT yeast gro inh | Rtt109 Vps75 | PHOSPHO1 block | Platelet DG rel | TPT1 inhibitor
CC(C)CC1NC(=O)C(CC(C)C)N(CO)C1=O (centres undefined) | . | . | - | . | . | .
CC1(C)CC2(CC(c3ccccc3F)c3cc(Cl)c(O)cc3O2)NC(=S)N1 (centres undefined) | - | - | - | - | - | -
CN1c2ccsc2/C(=N/NC(=O)c2c(F)cccc2F)CS1(=O)=O | - | - | - | - | - | -
CNCCNC[C@H](Cc1cccc2ccccc12)NCCc1ccccc1 | . | . | - | . | . | .
COc1ccc(S(=O)(=O)N2CCCCCC2)cc1C(=O)N(C)CC(=O)Nc1ccccc1C(F)(F)F | . | . | - | . | . | .
CCOC(=O)c1ccc(Oc2nc(N(C)C)nc(N(C)C)n2)cc1 | - | - | - | - | - | -
CCCCn1c(N)c(N(CC)C(=O)C2CCN(C(=O)c3ccccc3C)CC2)c(=O)[nH]c1=O | . | . | - | . | . | .
CC(=O)c1cn(CC(=O)NCc2ccco2)c2ccccc12 | - | - | - | - | - | -
CN1c2ccsc2/C(=N/Nc2ccccc2)CS1(=O)=O | 60 | - | - | - | - | -
Cc1cc(C)cc(OCC(=O)NNC(=S)NC(=O)C2CC2)c1 | 87 | . | - | - | - | -
O=C1CCN(N=Nc2cccc(Cl)c2)N1 | - | - | . | 72 | 53 | -
O=C(O)c1cccc(-c2noc(-c3cccc(Cl)c3)n2)c1 | . | . | - | . | . | .
CCCCCCCc1nc2c(=O)n(C)c3ccccc3c2o1 | - | - | - | 63 | - | -
O=C(Nc1ccccc1N1CCCCC1)c1cccc([N+](=O)[O-])c1 | - | 78.4 | - | - | - | -
CC(C)n1nccc1NC(=O)COC(=O)c1ccc(NC(N)=O)cc1 | . | . | - | . | . | .
O=C(Cn1cc([N+](=O)[O-])ccc1=O)NC1CCCCC1 | . | . | - | . | . | .
CC(=O)Nc1ccc(S(=O)(=O)O)c(OC(C)=O)c1 | . | . | - | . | . | .
COc1ccc(NC(=O)NN2CCN(C)CC2)cc1OC | - | . | - | - | - | -
OC(CC1CC12c1ccccc1-c1ncccc12)(c1ccccc1)c1ccccc1 (centres undefined) | - | 74 | - | - | - | -
COC(=O)CC1(C(=O)OC)Oc2ccccc2C(=O)N1c1ccc(F)cc1F (centres undefined) | - | . | 57.2 | . | - | -
COc1ccc(NC(=S)N=Nc2c(O)[nH]c3ccccc23)cc1 | 94.8 | . | - | - | - | -
COc1cc(C2N(Cc3ccccc3)CCN2Cc2ccccc2)ccc1OC(C)=O | - | . | - | - | - | -
CCOC(=O)c1c(NS(=O)(=O)c2ccc(Br)cc2)sc2c1CCC2 | 79 | 65 | - | . | - | -
CCN(CC)c1ccc(NC(=O)c2cc(Cl)ccc2OC)cc1 | - | - | - | 76 | - | -
O=C(NCCCNC(=O)c1ccccn1)c1ccc(F)cc1 | - | . | - | - | - | -
SMILES | SKKanGAS inh | WT yeast gro inh | Rtt109 Vps75 | PHOSPHO1 block | Platelet DG rel | TPT1 inhibitor
CC(C)(C)C1CC=C2C(C#N)=C(N)C(C#N)(C#N)C(c3cccs3)C2C1 (centres undefined) | 53.6 | . | . | - | - | -
COc1ccc(NC(=O)CN(C)CC(=O)N2CCCCCC2)cc1 | . | . | - | . | . | .
O=[N+]([O-])c1ccc(NC(=S)NCCc2ccccc2)cc1 | - | 81.4 | - | - | - | -
NC(=O)CCCn1c(C(=O)c2cc(Cl)c(N)c(Cl)c2)c2ccc([N+](=O)[O-])cc2[n+]1[O-] | 69 | . | - | . | - | -
COc1ccc(NC(=O)c2cccc3c2C(=O)c2ccc(-c4cnc(OC)nc4)cc2S3(=O)=O)cc1 | . | . | - | . | . | .
COc1ccc(C2CC(c3cccc(Cl)c3)=NN2c2ccc(S(N)(=O)=O)cc2)cc1 (centres undefined) | . | . | - | . | . | .
Cc1ccc(-n2nc3c(=O)n(CCCC(=O)NCc4ccc(F)cc4)nc(C)c3c2C)cc1 | - | . | - | - | - | -
Cc1ccc(NC(=S)NC2CCSc3ccccc32)cc1C (centres undefined) | 61 | . | - | - | - | -
CC(=O)c1cccc(S(=O)(=O)N2CCC(C(=O)O)(c3ccccc3)CC2)c1 | - | . | - | - | - | -
COc1ccc(C(C)(C)C)cc1NC(=O)c1cncc(Br)c1 | - | 76 | - | - | - | -
CC1=CC2=NC(=O)/C(=C\c3cc(C)n(-c4cccc(Cl)c4)c3C)C(=N)N2O1 | - | - | - | - | - | -
CC(=O)NC1=NN(c2ccccc2)C(=O)C1 | - | - | - | - | - | -
CC(=O)c1ccc(OC(=O)CCN2c3ccccc3Sc3ccccc32)cc1 | - | 61.1 | - | - | - | -
Cc1nn(-c2ccccc2)c(C)c1NC(=O)COC(=O)C1CC(=O)N(CCc2ccccc2)C1 (centres undefined) | - | . | - | . | - | -
CCCc1sc(N/N=C/c2ccccn2)nc1-c1ccc(Br)cc1 | 67 | 65 | - | - | - | -
O=C(CSc1nnc2scc(-c3ccccc3)n12)N1CCN(Cc2ccccc2)CC1 | - | - | - | - | - | -
COc1ccc(S(=O)(=O)N2CCC(C(=O)NCC3CCCCC3)CC2)cc1 | - | . | - | - | . | -
CCCc1nc2ccccc2c(C(=O)OC2CCOC2=O)c1CC (centres undefined) | - | - | - | 66 | - | -
Cc1ccc2nc(-c3ccc(NC(=O)CNC4CC4)cc3)sc2c1 | ? | 59.3 | - | - | - | .
O=C(Nc1nnc(C2CC2)o1)c1ccc(S(=O)(=O)N2CCc3ccccc3C2)cc1 | - | 64 | - | - | - | -
O=C(CSc1nc2nn(-c3ccccc3)c(=O)c-2c2n1CCCCC2)Nc1ccccc1[N+](=O)[O-] | . | . | - | . | . | .
COc1ccc(CCNC(=O)c2c(-c3ccccc3)noc2C)cc1OC | - | - | - | - | - | -
O=C(Nc1nnc(-c2ccc3c(c2)CCCC3)o1)C1CCCCC1 | 81 | - | - | - | - | -
CC(C)(C)c1cc(OC(=O)C2CCCC2)ccc1O | - | . | - | - | - | -
Cc1[nH]c2ccccc2c1Cc1n[nH]c(=S)o1 | - | - | - | 90 | - | -
C=CCn1c(-c2cccc(Cl)c2)n[nH]c1=S | - | - | - | 98 | - | -
O=C(O)C1=CC[C@@H](c2ccc(Cl)cc2)N(S(=O)(=O)c2ccc(Cl)cc2)[C@H]1c1ccc(Br)cc1 | . | . | - | . | . | .
Cc1ccc(-n2ncc3c2ncn2c(C)nnc32)cc1C | . | - | - | 60 | . | -
Cc1nc(SCC(=O)c2ccccc2)n[nH]1 | - | - | ? | 97.8 | - | -
